According to PubChem BioAssay (NCATS):
Inconclusive results are not listed. Values without a mark were called inactive. Active and inactive are the calls of the source. Unless noted, calls come from the whole dose curve; as a rule, active = well fitted curve in the direction sought with a large enough effect; inconclusive = small, poorly fitted or top-dose-only effect, or another doubt; inactive = no such curve, though single readings can be large; an effect the other way counts as inactive or inconclusive.

Molecular target: Cytochrome P450 2C9 (Homo sapiens) (UniProt P11712)
Test: Cytochrome P450 family 2 subfamily C member 9 (CYP2C9) small molecule antagonists: luciferase biochemical (cell-free) qHTS assay (AID 1645842; active = well fitted curve in the direction sought with a large enough effect in the repeat runs; an effect the other way counts as inactive or inconclusive; note: nearly all actives have a fitted effect of over 55% in size; note: potency is the fitted concentration of half-maximal effect)
Conditions: P450-Glo CYP2C9 enzyme assay, luciferin luminescence; series mostly up to 57.4 µM; activity change, negative = inhibition: at the top concentration
Procedure, shortened: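 P450-Glo CYP2C9 system: proluciferin substrate with enzyme in mix containing 0.4% BSA, 10 min at room temperature, then NADPH regeneration solution added and incubated 1 h at 37C. Detection reagent stopped reaction; luminescence read after 20 min as RLU.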
% is set by controls: 0 for no effect and ±100 for the full control effect.

Sequence of Cytochrome P450 2C9 (Homo sapiens) (P11712 whole entry, looked up): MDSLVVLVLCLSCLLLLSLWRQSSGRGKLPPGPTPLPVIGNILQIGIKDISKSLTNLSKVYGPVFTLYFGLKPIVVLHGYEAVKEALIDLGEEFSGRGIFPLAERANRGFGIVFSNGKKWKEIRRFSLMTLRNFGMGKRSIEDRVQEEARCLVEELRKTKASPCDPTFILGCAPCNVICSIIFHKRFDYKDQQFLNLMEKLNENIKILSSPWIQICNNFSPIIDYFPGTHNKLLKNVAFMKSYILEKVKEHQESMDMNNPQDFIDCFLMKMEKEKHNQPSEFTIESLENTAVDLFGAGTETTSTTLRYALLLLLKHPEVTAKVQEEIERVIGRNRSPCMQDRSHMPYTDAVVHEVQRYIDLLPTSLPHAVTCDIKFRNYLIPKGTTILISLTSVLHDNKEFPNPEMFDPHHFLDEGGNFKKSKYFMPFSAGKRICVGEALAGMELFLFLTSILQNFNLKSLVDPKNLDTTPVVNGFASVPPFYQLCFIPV

SMILES | activity change, negative = inhibition | Potency
NC(=O)c1ncn([C@@H]2O[C@H](CO)[C@@H](O)[C@H]2O)c1N | 10.5% | 
CC/C=C(\C(=O)N[C@@H]1C(=O)N2C(C(=O)OCOC(=O)C(C)(C)C)=C(COC(N)=O)CS[C@H]12)c1csc(N)n1 |  | 15.5 µM (active)
CC12CCC(CC1)C(C)(C)O2 | 20.3% | 
CS(=O)(=O)c1ccc([C@@H](O)[C@@H](CF)NC(=O)C(Cl)Cl)cc1 | -2.77% | 
CCCCN(CCCC)CCCOC(=O)c1ccc(N)cc1 | -12.6% | 
Cc1ncc(COP(=O)(O)O)c(C=O)c1O | 12% | 
CC1(C)OC(=O)NC1=O | 13% | 
CCOC(=O)[C@H](CCc1ccccc1)N[C@@H](C)C(=O)N1C(=O)N(C)C[C@H]1C(=O)O |  | inactive
C[C@@H]1CCN(C(=O)[C@H](CCCN=C(N)N)NS(=O)(=O)c2cccc3c2NC[C@H](C)C3)[C@@H](C(=O)O)C1 | 8.63% | 
O=C1O[C@H]([C@@H](O)CO)C(O)=C1O |  | inactive
CCCCC/C(C=O)=C\c1ccccc1 | 10.6% | 
CN1CCC[C@@H]1Cc1c[nH]c2ccc(CCS(=O)(=O)c3ccccc3)cc12 |  | 13.8 µM (active)
CCCOC(=O)c1ccccc1 | 12.4% | 
CN(C)CCCO[C@@H]1[C@H]2OC(C)(C)O[C@H]2O[C@@H]1C(O)CO (stereo partly specified) | 2.63% | 
Cn1c(=O)c2c(ncn2CC2OCCO2)n(C)c1=O | -3.31% | 
CCOc1ccc2ccccc2c1C(=O)N[C@@H]1C(=O)N2[C@@H]1SC(C)(C)[C@@H]2C(=O)O | -11.6% | 

SMILES | activity change, negative = inhibition | Potency
Cc1cccc(C)c1NC(=O)CN(CC(=O)O)CC(=O)O | 17.6% | 
Cc1cc2c(cc1S(N)(=O)=O)S(=O)(=O)CCC2 | 63.6% | 
COc1ccccc1O | 5.06% [at 115 µM] | 
CC[C@@]1(c2ccccc2)NC(=O)N(C)C1=O | 12% | 
CCCCc1ncc(/C=C(\Cc2cccs2)C(=O)O)n1Cc1ccc(C(=O)O)cc1 | 0.0881% | 
O=C(O)CC(O)C(=O)O (stereo unspecified) | 13.4% | 
Oc1cn2c(n1)Nc1ccc(Cl)c(Cl)c1C2 |  | 6.74 µM (active)
CC(=O)Oc1ccc(C2(c3ccc(OC(C)=O)cc3)C(=O)Nc3ccccc32)cc1 |  | 5.49 µM (active)
CCN(CC)CCSC(=O)C(c1ccccc1)c1ccccc1 |  | 13.8 µM (active)
[Cl][In]([Cl])[Cl] | 1.9% [at 115 µM] | 
O=S(=O)(O)NC1CCCCC1 | 19.6% | 
C#CCN(C)Cc1ccccc1 | 12.1% | 
Oc1ccc(C(O)CNCCCCCCNCC(O)c2ccc(O)c(O)c2)cc1O (stereo unspecified) | 4.08% | 
N[C@@H](CSSC[C@H](N)C(=O)O)C(=O)O | 15.4% [at 0.91 µM] | 
COc1cc(C(=O)N2CCOCC2)cc(OC)c1OC | 4.98% | 
COc1ccc2cc1Oc1cc3c(cc1OC)CC[N+](C)(C)[C@H]3Cc1ccc(cc1)Oc1c(OC)c(OC)cc3c1[C@@H](C2)[N+](C)(C)CC3 | 2.09% | 

Molecular target: Papain (Carica papaya) (UniProt P00784)
Test: Primary qHTS assay for inhibitors of the protease papain (AID 1645873);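 note: papain turnover of Z-FR-AMC read as the AMC fluorescence gain over 10 min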
Conditions: papain Z-FR-AMC cleavage, AMC fluorescence; series mostly up to 49.8 µM; activity change, negative = inhibition: at the top concentration

Sequence of Papain (Carica papaya) (P00784 whole entry, looked up): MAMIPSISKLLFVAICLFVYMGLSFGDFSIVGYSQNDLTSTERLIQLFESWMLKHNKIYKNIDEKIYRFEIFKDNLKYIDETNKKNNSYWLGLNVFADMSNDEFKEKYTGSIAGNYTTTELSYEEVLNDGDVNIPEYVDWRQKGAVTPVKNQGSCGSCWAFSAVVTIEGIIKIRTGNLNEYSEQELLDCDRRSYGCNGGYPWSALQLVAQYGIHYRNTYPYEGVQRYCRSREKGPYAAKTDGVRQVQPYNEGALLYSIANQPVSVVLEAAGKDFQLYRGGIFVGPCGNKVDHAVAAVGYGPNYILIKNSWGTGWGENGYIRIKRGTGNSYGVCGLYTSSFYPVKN

SMILES | activity change, negative = inhibition [%]
CN1CCC[C@@H]1Cc1c[nH]c2ccc(CCS(=O)(=O)c3ccccc3)cc12 | -7.11
CCCCc1ncc(/C=C(\Cc2cccs2)C(=O)O)n1Cc1ccc(C(=O)O)cc1 | -6.57
C#CCN(C)Cc1ccccc1 | 13.2

System: not listed separately
Test: Primary qHTS for inhibitors of nuclear receptor binding SET domain protein 2 (NSD2) in an isogenic RCH-ACV NSD2 p.E1099K mutant (9B) (AID 1645876); note: nearly all actives have a fitted effect of over 70% in size; note: potency is the fitted concentration of half-maximal effect
Conditions: RCH-ACV (leukaemia line) NSD2 E1099K (9B) viability, CellTiter-Glo, 72 h; series mostly up to 44.9 µM; activity change, negative = viability loss: at the top concentration

SMILES | outcome | activity change, negative = viability loss | Potency
NC(=O)c1ncn([C@@H]2O[C@H](CO)[C@@H](O)[C@H]2O)c1N | inactive |  | 
CC/C=C(\C(=O)N[C@@H]1C(=O)N2C(C(=O)OCOC(=O)C(C)(C)C)=C(COC(N)=O)CS[C@H]12)c1csc(N)n1 |  | 4.34% | 
CC12CCC(CC1)C(C)(C)O2 |  | -9.24% | 
CCCCN(CCCC)CCCOC(=O)c1ccc(N)cc1 |  | -10.1% | 
Cc1ncc(COP(=O)(O)O)c(C=O)c1O | inactive |  | 
CC1(C)OC(=O)NC1=O | inactive |  | 
CCOC(=O)[C@H](CCc1ccccc1)N[C@@H](C)C(=O)N1C(=O)N(C)C[C@H]1C(=O)O |  |  | inactive
C[C@@H]1CCN(C(=O)[C@H](CCCN=C(N)N)NS(=O)(=O)c2cccc3c2NC[C@H](C)C3)[C@@H](C(=O)O)C1 |  | 9.9% | 
O=C1O[C@H]([C@@H](O)CO)C(O)=C1O | inactive |  | 
CCCCC/C(C=O)=C\c1ccccc1 | inactive |  | 
CN1CCC[C@@H]1Cc1c[nH]c2ccc(CCS(=O)(=O)c3ccccc3)cc12 |  |  | inactive
CCCOC(=O)c1ccccc1 |  | -6.76% | 
CN(C)CCCO[C@@H]1[C@H]2OC(C)(C)O[C@H]2O[C@@H]1C(O)CO (stereo partly specified) |  | 3.8% | 
Cn1c(=O)c2c(ncn2CC2OCCO2)n(C)c1=O |  | 9.12% | 
CCOc1ccc2ccccc2c1C(=O)N[C@@H]1C(=O)N2[C@@H]1SC(C)(C)[C@@H]2C(=O)O |  | -1.53% | 
O=C1OC(OC(=O)c2cccnc2Nc2cccc(C(F)(F)F)c2)c2ccccc21 (stereo unspecified) |  | 4.95% | 

SMILES | outcome | activity change, negative = viability loss | Potency
Cc1cccc(C)c1NC(=O)CN(CC(=O)O)CC(=O)O |  | 0.0037% | 
CC1=C(C/C=C(\C)CCC[C@H](C)CCC[C@H](C)CCCC(C)C)C(=O)c2ccccc2C1=O |  | 8.19% | 
Cc1cc2c(cc1S(N)(=O)=O)S(=O)(=O)CCC2 |  | 2.84% | 
CC[C@@]1(c2ccccc2)NC(=O)N(C)C1=O | inactive |  | 
CCCCc1ncc(/C=C(\Cc2cccs2)C(=O)O)n1Cc1ccc(C(=O)O)cc1 |  |  | inactive
O=C(O)CC(O)C(=O)O (stereo unspecified) | inactive |  | 
Oc1cn2c(n1)Nc1ccc(Cl)c(Cl)c1C2 |  | 6.2% [at 17.3 µM] | 
CC(=O)Oc1ccc(C2(c3ccc(OC(C)=O)cc3)C(=O)Nc3ccccc32)cc1 |  | -23.3% | 
[Cl][In]([Cl])[Cl] |  |  | 24.3 µM (active)
O=S(=O)(O)NC1CCCCC1 |  | 0.349% | 
C#CCN(C)Cc1ccccc1 | inactive |  | 
Oc1ccc(C(O)CNCCCCCCNCC(O)c2ccc(O)c(O)c2)cc1O (stereo unspecified) |  | -17.8% | 
N[C@@H](CSSC[C@H](N)C(=O)O)C(=O)O |  | -6.57% [at 0.588 µM] | 
COc1cc(C(=O)N2CCOCC2)cc(OC)c1OC | inactive |  | 
COc1ccc2cc1Oc1cc3c(cc1OC)CC[N+](C)(C)[C@H]3Cc1ccc(cc1)Oc1c(OC)c(OC)cc3c1[C@@H](C2)[N+](C)(C)CC3 |  | 5.55% | 
